Holding throughout (design): scale not given: direction of the effect not stated beside the values
Test [1] has as its target Protein translocase subunit SecA (Escherichia coli (strain K12)) (UniProt P10408). The test is described as follows: Assay to Identify E. coli SecA ATPase Inhibitors. The test is classed as functional. The following applies: 30 µM.
Test [2] concerns the target T1, Ubiquitin-activating enzyme e1, putative (Leishmania donovani (strain BPK282A1)) (UniProt E9BSI1).
T1 sequence (whole entry): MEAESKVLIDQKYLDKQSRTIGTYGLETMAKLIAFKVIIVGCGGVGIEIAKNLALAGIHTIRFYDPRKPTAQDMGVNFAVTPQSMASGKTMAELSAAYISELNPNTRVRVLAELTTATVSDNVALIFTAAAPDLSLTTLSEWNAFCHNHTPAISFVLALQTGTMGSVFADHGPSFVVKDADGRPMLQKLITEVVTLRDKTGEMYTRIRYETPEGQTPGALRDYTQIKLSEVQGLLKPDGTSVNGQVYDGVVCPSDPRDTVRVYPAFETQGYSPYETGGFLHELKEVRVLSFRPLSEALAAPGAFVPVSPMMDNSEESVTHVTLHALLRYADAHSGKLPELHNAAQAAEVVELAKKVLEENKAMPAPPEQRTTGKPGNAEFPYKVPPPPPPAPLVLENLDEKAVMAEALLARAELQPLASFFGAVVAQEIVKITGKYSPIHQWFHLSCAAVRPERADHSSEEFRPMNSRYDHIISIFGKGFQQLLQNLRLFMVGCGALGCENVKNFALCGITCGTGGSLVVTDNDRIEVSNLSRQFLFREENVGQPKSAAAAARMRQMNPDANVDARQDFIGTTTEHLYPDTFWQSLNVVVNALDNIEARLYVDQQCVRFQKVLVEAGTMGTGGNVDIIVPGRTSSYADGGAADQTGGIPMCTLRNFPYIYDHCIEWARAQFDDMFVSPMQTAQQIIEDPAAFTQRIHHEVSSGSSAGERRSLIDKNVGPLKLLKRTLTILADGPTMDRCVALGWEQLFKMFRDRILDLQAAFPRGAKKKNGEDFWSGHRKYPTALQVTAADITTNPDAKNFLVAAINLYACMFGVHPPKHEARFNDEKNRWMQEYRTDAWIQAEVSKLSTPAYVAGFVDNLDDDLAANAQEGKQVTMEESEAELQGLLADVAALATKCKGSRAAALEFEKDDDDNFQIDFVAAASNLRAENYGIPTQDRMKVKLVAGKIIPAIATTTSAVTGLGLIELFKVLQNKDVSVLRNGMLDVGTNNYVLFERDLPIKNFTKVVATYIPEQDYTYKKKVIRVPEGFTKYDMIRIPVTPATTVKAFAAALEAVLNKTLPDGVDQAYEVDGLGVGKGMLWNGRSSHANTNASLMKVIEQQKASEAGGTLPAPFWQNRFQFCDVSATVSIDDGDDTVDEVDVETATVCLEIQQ
Description: Leishmania donovani Ubiquitin Activating Enzyme (LdE1). The test is classed as functional. The following applies: 30 µM.

Test [3] has as its target Sialic acid-binding Ig-like lectin 9 (Homo sapiens) (UniProt Q9Y336). Description: Hs-Siglec9 ALPHAscreen SOP 20170721. The settings on record: 10 µM.
The subject of a further test is Trypanosoma cruzi. The test is described as follows: Trypanosoma cruzi phosphomannomutase and mannose-1-phosphate guanylyltransferase assay. In kind it is functional. The following applies: 10 µM.
The target in test [4] is T2, Arginase-2, mitochondrial (Homo sapiens) (UniProt P78540).
T2 sequence (whole entry): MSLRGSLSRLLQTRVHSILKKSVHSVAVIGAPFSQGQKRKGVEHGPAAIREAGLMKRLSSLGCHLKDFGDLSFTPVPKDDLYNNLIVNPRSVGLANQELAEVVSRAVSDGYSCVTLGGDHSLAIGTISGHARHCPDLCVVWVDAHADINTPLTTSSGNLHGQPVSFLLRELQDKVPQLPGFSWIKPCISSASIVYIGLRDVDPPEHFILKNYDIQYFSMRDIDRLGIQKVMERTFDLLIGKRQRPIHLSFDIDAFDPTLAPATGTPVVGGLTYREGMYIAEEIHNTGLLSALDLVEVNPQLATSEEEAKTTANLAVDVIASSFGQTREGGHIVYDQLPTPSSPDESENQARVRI
The test is described as follows: in vitro enzyme assay to detect the production of urea directly proportional to the activity of Arginase II. Also: in the data most compounds retested in dose-response had high values. The following applies: 33.3 µM. The test is classed as functional.

In test [5] the target is T3, Proteasome subunit beta (Trypanosoma cruzi) (UniProt O96673).
T3 sequence (whole entry): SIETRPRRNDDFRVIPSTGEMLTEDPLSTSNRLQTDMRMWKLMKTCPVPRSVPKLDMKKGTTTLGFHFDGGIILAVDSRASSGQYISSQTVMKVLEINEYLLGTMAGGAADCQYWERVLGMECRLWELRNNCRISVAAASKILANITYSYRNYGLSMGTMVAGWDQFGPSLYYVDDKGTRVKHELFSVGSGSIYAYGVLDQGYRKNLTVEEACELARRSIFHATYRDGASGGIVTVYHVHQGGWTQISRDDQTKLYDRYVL
The test is described as follows: Trypanosoma cruzi proteasome chymotrypsin-like activity (TcProtChymo) assay. Also: in the data most compounds retested in dose-response had high values. In kind it is functional. The following applies: 9.37 µM.

The species named for the next test is Homo sapiens. Description: To identify inhibition of the IFN signalling (Jak-Stat) pathway via expression of an eGFP reporter gene under the control of an IFN-stimulated response element (ISRE) containing MxA promoter. The test is classed as functional. The settings on record: 30 µM. (In general: In a reporter assay the amount or activity of a reporter protein is the signal.)

Test [6] deals with T4, Tyrosyl-tRNA synthetase, putative (Trypanosoma cruzi (strain CL Brener)) (UniProt Q4DSP6).
T4 sequence (whole entry): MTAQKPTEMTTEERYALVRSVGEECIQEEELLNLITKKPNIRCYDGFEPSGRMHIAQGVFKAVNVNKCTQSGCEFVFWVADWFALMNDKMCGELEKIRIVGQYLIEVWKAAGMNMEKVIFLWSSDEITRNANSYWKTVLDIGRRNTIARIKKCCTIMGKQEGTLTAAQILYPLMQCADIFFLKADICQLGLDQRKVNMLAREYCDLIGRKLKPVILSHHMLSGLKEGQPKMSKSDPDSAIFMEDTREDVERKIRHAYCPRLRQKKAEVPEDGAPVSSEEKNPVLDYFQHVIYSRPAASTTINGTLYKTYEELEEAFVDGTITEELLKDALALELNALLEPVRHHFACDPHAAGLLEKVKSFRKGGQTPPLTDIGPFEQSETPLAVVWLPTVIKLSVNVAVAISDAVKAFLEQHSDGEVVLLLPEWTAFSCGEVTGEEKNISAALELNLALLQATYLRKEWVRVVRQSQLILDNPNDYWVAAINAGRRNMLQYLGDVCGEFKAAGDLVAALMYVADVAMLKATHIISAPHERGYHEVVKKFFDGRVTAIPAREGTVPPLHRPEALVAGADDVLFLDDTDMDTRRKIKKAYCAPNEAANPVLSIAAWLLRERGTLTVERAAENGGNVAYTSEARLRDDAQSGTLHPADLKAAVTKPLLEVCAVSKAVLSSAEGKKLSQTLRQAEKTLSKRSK
Description: Trypanosoma cruzi tyrosyl tRNA synthetase (TcYRS) _High Tyrosine SOP. Also: in the data most compounds retested in dose-response had high values. The test is classed as functional. The settings on record: 30 µM.

Test [7] addresses T4, Tyrosyl-tRNA synthetase, putative (Trypanosoma cruzi (strain CL Brener)). Description: Trypanosoma cruzi tyrosyl tRNA synthetase (TcYRS) SOP. The test is classed as functional. The following applies: 30 µM.
In test [8] the target is Chromo domain-containing protein 1 (Saccharomyces cerevisiae (strain ATCC 204508 / S288c) (Baker's yeast)) (UniProt P32657). The test is described as follows: ScCHD-1 Enzyme Inhibition Assay. Also: in the data most compounds retested in dose-response had high values. In kind it is functional. The settings on record: 30 µM.

SMILES strings stand for the structures. For some assays here: Entries with a potency or affinity are not part of this list.

Chromo domain-containing protein 1 (Saccharomyces cerevisiae (strain ATCC 204508 / S288c) (Baker's yeast)), sequence (P32657 whole entry, the tested form may be a part): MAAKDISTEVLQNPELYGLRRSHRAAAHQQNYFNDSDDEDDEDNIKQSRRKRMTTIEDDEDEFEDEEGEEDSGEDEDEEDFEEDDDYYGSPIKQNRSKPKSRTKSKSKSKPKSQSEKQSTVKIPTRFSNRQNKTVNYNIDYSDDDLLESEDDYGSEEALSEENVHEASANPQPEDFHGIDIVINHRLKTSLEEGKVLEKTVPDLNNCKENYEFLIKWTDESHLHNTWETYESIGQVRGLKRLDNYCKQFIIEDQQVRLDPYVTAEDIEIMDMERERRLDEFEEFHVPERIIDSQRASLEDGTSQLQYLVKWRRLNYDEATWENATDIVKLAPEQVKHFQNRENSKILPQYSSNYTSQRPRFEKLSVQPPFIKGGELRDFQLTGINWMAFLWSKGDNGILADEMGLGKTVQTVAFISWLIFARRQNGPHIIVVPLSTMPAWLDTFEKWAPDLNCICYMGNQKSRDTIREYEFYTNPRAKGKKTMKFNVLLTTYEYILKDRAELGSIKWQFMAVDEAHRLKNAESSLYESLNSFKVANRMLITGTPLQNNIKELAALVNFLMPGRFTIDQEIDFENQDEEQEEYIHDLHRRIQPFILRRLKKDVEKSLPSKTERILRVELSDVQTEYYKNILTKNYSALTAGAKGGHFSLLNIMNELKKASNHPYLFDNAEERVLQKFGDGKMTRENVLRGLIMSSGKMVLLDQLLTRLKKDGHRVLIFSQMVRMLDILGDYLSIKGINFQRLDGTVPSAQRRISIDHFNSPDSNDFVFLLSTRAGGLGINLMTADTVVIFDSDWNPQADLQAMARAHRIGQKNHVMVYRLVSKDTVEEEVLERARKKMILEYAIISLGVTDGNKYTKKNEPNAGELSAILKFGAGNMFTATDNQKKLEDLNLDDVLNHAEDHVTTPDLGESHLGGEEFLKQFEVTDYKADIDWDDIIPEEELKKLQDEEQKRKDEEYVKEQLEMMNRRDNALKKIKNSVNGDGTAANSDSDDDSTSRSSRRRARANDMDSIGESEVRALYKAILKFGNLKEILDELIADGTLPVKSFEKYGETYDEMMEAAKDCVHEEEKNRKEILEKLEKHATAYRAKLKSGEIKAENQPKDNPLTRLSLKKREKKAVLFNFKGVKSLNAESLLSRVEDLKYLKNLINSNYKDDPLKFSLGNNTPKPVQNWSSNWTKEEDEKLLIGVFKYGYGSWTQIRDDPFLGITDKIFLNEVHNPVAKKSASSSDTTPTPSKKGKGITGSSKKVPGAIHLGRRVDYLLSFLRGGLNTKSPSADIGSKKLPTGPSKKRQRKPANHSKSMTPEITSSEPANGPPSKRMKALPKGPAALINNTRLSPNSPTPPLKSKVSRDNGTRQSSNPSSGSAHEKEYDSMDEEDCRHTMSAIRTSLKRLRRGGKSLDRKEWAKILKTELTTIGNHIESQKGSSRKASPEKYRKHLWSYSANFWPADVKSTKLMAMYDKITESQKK
Sialic acid-binding Ig-like lectin 9 (Homo sapiens), sequence (Q9Y336 whole entry): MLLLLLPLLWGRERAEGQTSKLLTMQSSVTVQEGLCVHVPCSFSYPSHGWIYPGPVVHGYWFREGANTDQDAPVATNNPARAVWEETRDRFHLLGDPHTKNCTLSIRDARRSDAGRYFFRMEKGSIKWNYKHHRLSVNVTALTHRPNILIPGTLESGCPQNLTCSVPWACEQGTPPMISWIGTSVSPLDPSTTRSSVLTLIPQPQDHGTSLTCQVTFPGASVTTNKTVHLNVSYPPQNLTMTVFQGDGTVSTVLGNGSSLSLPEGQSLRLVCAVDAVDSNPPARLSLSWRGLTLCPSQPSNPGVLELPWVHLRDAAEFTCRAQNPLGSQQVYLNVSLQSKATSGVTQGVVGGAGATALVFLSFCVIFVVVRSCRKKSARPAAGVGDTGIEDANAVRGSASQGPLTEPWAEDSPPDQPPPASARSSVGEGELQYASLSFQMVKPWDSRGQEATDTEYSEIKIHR
Protein translocase subunit SecA (Escherichia coli (strain K12)), sequence (P10408 whole entry): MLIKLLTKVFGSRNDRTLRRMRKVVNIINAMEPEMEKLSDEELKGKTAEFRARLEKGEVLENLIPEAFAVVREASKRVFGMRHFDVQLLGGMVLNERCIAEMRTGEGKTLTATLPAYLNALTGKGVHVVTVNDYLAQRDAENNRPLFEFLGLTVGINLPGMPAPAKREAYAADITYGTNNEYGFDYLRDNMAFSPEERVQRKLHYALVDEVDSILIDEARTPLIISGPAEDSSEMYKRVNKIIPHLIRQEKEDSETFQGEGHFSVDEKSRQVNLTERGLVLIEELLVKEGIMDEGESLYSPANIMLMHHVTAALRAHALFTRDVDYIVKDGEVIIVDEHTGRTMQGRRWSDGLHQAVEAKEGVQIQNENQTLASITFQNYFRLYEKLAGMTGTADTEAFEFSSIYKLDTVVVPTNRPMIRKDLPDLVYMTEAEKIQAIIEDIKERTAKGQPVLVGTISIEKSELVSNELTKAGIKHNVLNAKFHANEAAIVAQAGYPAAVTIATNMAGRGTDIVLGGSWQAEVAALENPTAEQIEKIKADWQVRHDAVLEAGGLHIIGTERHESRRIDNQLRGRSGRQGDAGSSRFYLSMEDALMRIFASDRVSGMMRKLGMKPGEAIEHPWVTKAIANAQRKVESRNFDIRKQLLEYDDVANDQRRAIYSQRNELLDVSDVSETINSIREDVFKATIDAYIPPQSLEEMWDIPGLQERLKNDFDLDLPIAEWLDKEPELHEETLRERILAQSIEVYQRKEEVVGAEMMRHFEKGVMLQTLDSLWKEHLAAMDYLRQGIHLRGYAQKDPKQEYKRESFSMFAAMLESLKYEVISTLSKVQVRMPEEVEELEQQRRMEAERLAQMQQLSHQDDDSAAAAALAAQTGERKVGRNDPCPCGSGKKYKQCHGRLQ

For the compound `COc1cccc(C(=O)NCCCN2CCc3ccccc3C2)c1OC`, the Percent Effect is -0.301% in test [1]; -5.33% in [2]; 7.23% in [3]; -2.81% in the test on Trypanosoma cruzi; 1.77% in test [4]; -5.34% in [5]. For the same compound, the Percent Effect was 10.1% in the test listed under Homo sapiens, 2.63% in [6], 0% in test [7] and -4.32% in test [8].

With `Cc1ccccc1-c1cc(C(=O)NCCN2CCCS2(=O)=O)[nH]n1`, the Percent Effect in [1] was -1.9%; in test [2], 12.8%; in test [3] it was -10.8%; with Trypanosoma cruzi, 9.3%; in [4] it was -2.05%; in test [5], 5.72%. Moreover, the Percent Effect in the test filed under Homo sapiens was 4.69%; in test [6] it was 5.26%; in [7], 20.5%; in [8], -1.78%.

As for `Cc1nc(C2CCCN(C(=O)CO)C2)cc(N2CCOCC2)n1` (stereo not given), the Percent Effect was -7.77% in [1]; 0% in test [2]; 22.8% in test [3]; 9.02% in the test with Trypanosoma cruzi; -2.45% in test [4]; 13.7% in test [5]. Further, the Percent Effect was 6.91% in the test filed under Homo sapiens, 3.72% in [6], 14.6% in [7] and -5.28% in test [8].

Turning to `CS(=O)(=O)NCC1CCCN(C(=O)c2ccc(Cl)o2)C1` (stereo not given), the Percent Effect was 1.32% in test [1]; 7.79% in test [2]; -4.36% in test [3]; -0.746% in the test with Trypanosoma cruzi; 7.58% in [4]; 14.6% in [5]. Moreover, the Percent Effect is -11.3% in the test listed under Homo sapiens, 4.9% in test [6], 18.8% in test [7] and -10% in test [8].

Regarding `Cc1cc(-c2nn(C)c(Cl)c2CN2CCOCC2CC(=O)O)no1` (stereo not given), the Percent Effect was -6.59% in test [1]; 10.8% in test [2]; 10.3% in [3]; 5.92% in the test on Trypanosoma cruzi; 15.7% in test [4]; 12.2% in test [5]. Further, the Percent Effect in the test filed under Homo sapiens is 22.2%; in test [6], 7.98%; in test [7], 12.2%; in test [8], -0.504%.

Take `COc1c(C2CCCN2Cc2c(C)noc2C)c(C)nn1C` (stereo not given): the Percent Effect in test [1] is -5.49%; in [2], -2.67%; in test [3] it was 0.668%; with Trypanosoma cruzi, 5.82%; in [4], 1.33%; in test [5] it was 6.19%. Besides, the Percent Effect in the test listed under Homo sapiens is -12.5%; in test [6] it was 0.526%; in test [7], 5.13%; in test [8], -8.53%.

For `O=C1CC2(CCCCN2C(=O)c2ccsc2)CN1CC1CC1` (stereo not given), the Percent Effect in test [1] was -4.46%; in test [2], 11.7%; in [3], 1.96%; in the test with Trypanosoma cruzi, 2.44%; in test [4], 4.57%; in test [5], 0.429%. For the same compound, the Percent Effect in the test listed under Homo sapiens was -8.36%; in [6] it was 8.7%; in test [7] it was 15%; in test [8] it was -4.62%.

Turning to `NC(=O)c1ccc(S(=O)(=O)NC(=O)COc2ccc3c(c2)CCC3)cc1`, the Percent Effect in test [1] was -4.96%; in test [2], 7.69%; in [3], -3.01%; with Trypanosoma cruzi, 8.54%; in test [4], 0.82%; in [5] it was 4.01%. In addition, the Percent Effect is 4.26% in the test filed under Homo sapiens, 3.35% in [6], 10.8% in [7] and 6.22% in test [8].

With `CC(C)Cc1nc(OCC(N)=O)c(C#N)c2c1CCC2`, the Percent Effect is -2.5% in test [1]; 5.41% in test [2]; 10.8% in test [3]; -9.99% in the test on Trypanosoma cruzi; 1.75% in test [4]; 19.4% in [5]. The Percent Effect in the test filed under Homo sapiens is 20.7%; in test [6], 3.72%; in [7], 7.32%; in test [8] it was -3.73%.

Consider `Cc1ncsc1C(=O)N(Cc1cccnc1)C1CC1`, for which the Percent Effect in [1] was -0.351%; in test [2] it was 2.56%; in [3] it was 10%; in the test on Trypanosoma cruzi it was 5.92%; in test [4] it was 4.1%; in [5] it was -1.45%. Besides, the Percent Effect in the test filed under Homo sapiens is 16.3%; in test [6], 1.44%; in test [7] it was 8.43%; in test [8] it was -2.14%.

With `O=C(c1ccc(C(F)(F)F)nc1)N1CCCC(n2cncn2)C1` (stereo not given), the Percent Effect in test [1] is 1.26%; in [2], -5.13%; in [3], -2.26%; in the test with Trypanosoma cruzi, 5.92%; in [4], 5.33%; in [5] it was 3.33%. Moreover, the Percent Effect is -13.8% in the test filed under Homo sapiens, -3.35% in test [6], 1.21% in test [7] and -3.39% in [8].

(Values after ChEMBL document CHEMBL3988442, “University of Dundee, Small-Polar-MMV Screening Library” (2021).)
